This is a sample that favours compounds with a hit; in the whole collection about 7.2% have one here.
Lassa entry inh: inhibitors of Lassa virus binding or cell entry; AID 540256; hit rate 1.2% among 300,000; Potency, µM (highest dose often 37.9 µM), inactives show at the highest dose activity change, negative = inhibition, actives largely listed as inhibitors; Lassa virus pseudotype entry inhibition, cell reporter; calls by dose curve; tested in HEK293 cells; note: nearly all actives have a fitted effect of over 50% in size
RE007 growth inh: less growth of the S. pombe RE007 Vpr strain | S. pombe RE007 Vpr strain, BacTiter-Glo ATP luminescence, 24 h | hit rate 0.21% among 360,000 | Potency, µM (doses to about 92.2 µM), for the others: at the top dose activity change, negative = less growth, hits mostly inhibitors; active = well fitted falling curve with a large enough effect; inconclusive = small, poorly fitted or top-dose-only effect; inactive = no such curve, though single readings can be large or run the other way; note: nearly all actives have a fitted effect of over 50% in size
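Fission yeast strain RE007, carrying one chromosomally integrated HIV-1 vpr copy, was seeded at OD 0.01 in PMG+AL medium with 23 nL pinned compound. After 24 h at 30 °C and 99% humidity, viability was read by BacTiter-Glo luminescence.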
FMDV antiviral: foot and mouth disease virus antiviral activity; FMDV antiviral cell-based qHTS; Potency, µM (series often up to 57.9 µM), for the others: top-dose activity change, negative = inhibition, most hits filed as inhibitors; hit rate 1.2% among 410,000; calls by dose curve; tested in HEK293T cells; note: read-out not given here; nearly all actives have a fitted effect of over 45% in size
Sm TGR inh: blocks Schistosoma mansoni thioredoxin glutathione reductase; Q962Y6; AID 485364; hit rate 3% among 360,000; purified TGR, DTNB reduction, TNB absorbance 405 nm; Potency, µM (top dose mostly 114 µM), without a hit: at the highest dose activity change, negative = inhibition, usual class: inhibitors; note: nearly all actives have a fitted effect of over 60% in size
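First, TGR (20 nM dispensed) and NADPH were mixed with compound. Second, a 15 min room-temperature incubation followed. Third, further NADPH and then DTNB were added to start the reaction. Finally, TNB absorbance was monitored kinetically.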
Marburg entry inh: inhibitors of Marburg virus binding or cell entry. Marburg virus pseudotyped entry inhibition, cell reporter. Potency, µM (titrated, usually from 37.8 µM), for inactives: at the top dose activity change, negative = inhibition, usual class: inhibitors. hit rate 1.8% among 300,000. AID 540276; calls by dose curve; tested in HEK293 cells
HCV inhibitor: HCV inhibition. Huh7.5.1 HCVcc-Cre infection, luciferase reporter, 44 h. Potency, µM (series often up to 41.8 µM), without a hit: at the highest dose activity change, negative = inhibition, hits mostly inhibitors. hit rate 3.4% among 340,000. AID 651820
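A cell-based infection assay in which seeded cells (1,000 per well) receive test compound after 4 h, are inoculated with HCVcc-Cre at approximately 0.5 moi, and are incubated 44 h before luminescence detection.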
The depositor's hits bear a star; [ ] = another dose, or the depositor's remark. Unless noted, calls come from the whole dose curve; as a rule, active = well fitted curve in the direction sought with a large enough effect; inconclusive = small, poorly fitted or top-dose-only effect, or another doubt; inactive = no such curve, though single readings can be large; an effect the other way counts as inactive or inconclusive. % is set by controls: 0 for no effect and ±100 for the full control effect; potency is the fitted concentration of half-maximal effect.

Results for CCc1ccc(CNC(=O)Cn2nc(C)n3c(cc4cc(C)ccc43)c2=O)cc1 ?
FMDV antiviral: -7.2%; Sm TGR inh: 0.6%; Marburg entry inh: -2.8%[46.1 µM]

What do the screens show for `COc1ccc2[nH]cc(CCNC(=O)Nc3cccc(F)c3)c2c1`?
Lassa entry inh: -28.8%[46.1 µM]; FMDV antiviral: inconclusive; Sm TGR inh: 0.1%; Marburg entry inh: inconclusive

How did Cc1c(Cl)cccc1NC(=S)NNc1ncc(C(F)(F)F)cc1Cl do in these assays?
Lassa entry inh: inconclusive; RE007 growth inh: 4.1%; FMDV antiviral: -18.5%; Sm TGR inh: 1.6%; Marburg entry inh: 20.6µM*; HCV inhibitor: inconclusive

What do the screens show for `COC(=O)c1ccc(COc2ccc3c(c2)CCC3)o1`?
Lassa entry inh: inconclusive; RE007 growth inh: -4.9%; FMDV antiviral: 24.7%; Sm TGR inh: 42.4%; Marburg entry inh: inconclusive; HCV inhibitor: 1.3%

What do the screens show for `COc1ccc2c(CNC3CCC(C)CC3)c(C(=O)O)n(Cc3ccccc3)c2c1` (stereo unspecified)?
Lassa entry inh: -16.7%[46.1 µM]; FMDV antiviral: 6.6%; Sm TGR inh: -4.5%

Results for COc1ccc(C)cc1NC(=O)COc1cc(=O)n(C)c2ccccc12 ?
Lassa entry inh: inconclusive; FMDV antiviral: -18.1%; Sm TGR inh: 8.8%; Marburg entry inh: inconclusive

How did CS(=O)(=O)NCCNc1ccc(C(F)(F)F)cc1[N+](=O)[O-] do in these assays?
RE007 growth inh: -0.8%; FMDV antiviral: 22.3%; Sm TGR inh: -0.6%[57.1 µM]; HCV inhibitor: -0.8%

How did COc1ccc(SCc2cc(=O)c3cc(Cl)ccc3[nH]2)cc1 do in these assays?
Lassa entry inh: -6.5%[46.1 µM]; FMDV antiviral: inconclusive; Sm TGR inh: 3.1%

What do the screens show for `CC(OC(=O)c1ccccc1NCCO)C(=O)Nc1ccc(S(=O)(=O)N2CCOCC2)cc1` (stereo unspecified)?
Lassa entry inh: 6.4%; RE007 growth inh: -8.3%; FMDV antiviral: -16.8%; Sm TGR inh: 5.8%; Marburg entry inh: -20.7%[46.1 µM]; HCV inhibitor: 8.91µM*

How did CCCOC(=O)c1ccc(Oc2cn[nH]c2-c2ccc(OCC)cc2O)cc1 do in these assays?
Lassa entry inh: 7.94µM*; RE007 growth inh: inconclusive; FMDV antiviral: inconclusive; Sm TGR inh: 0.0%; Marburg entry inh: inconclusive; HCV inhibitor: inconclusive

What do the screens show for `COc1ccc(-c2nc(CS(=O)CC(=O)NCCc3ccc(C)cc3)c(C)o2)cc1OC` (stereo unspecified)?
Lassa entry inh: 16.2%[46.1 µM]; RE007 growth inh: -19.3%; FMDV antiviral: -12.4%; Sm TGR inh: 39.8µM*; Marburg entry inh: -1.3%[46.1 µM]; HCV inhibitor: -10.7%

What do the screens show for `c1cn2cc(-c3ccc4c(c3)OCO4)nc2s1`?
Lassa entry inh: 10.3µM*; RE007 growth inh: -23.7%[3.69 µM]; FMDV antiviral: -2.4%; Sm TGR inh: -13.4%; Marburg entry inh: inconclusive; HCV inhibitor: 5.6%

How did Cc1ccc(NC(=O)Cn2c(=O)n(Cc3nc(C)no3)c(=O)c3ccccc32)c(Cl)c1 do in these assays?
Lassa entry inh: -1.8%[46.1 µM]; FMDV antiviral: -14.3%; Sm TGR inh: 3.4%

How did O=C(COC(=O)c1ccc[nH]c1=O)Nc1ccc(N2CCCCC2)cc1 do in these assays?
RE007 growth inh: 1.0%; FMDV antiviral: 2.51µM*; HCV inhibitor: -24.6%

What do the screens show for `CCOC(=O)C1CCN(C(c2cccc(F)c2)c2c(O)cc(C)n(Cc3ccco3)c2=O)CC1` (stereo unspecified)?
Lassa entry inh: 0.2%[46.1 µM]; FMDV antiviral: -24.6%; Sm TGR inh: 10µM*

What do the screens show for `Cc1cccc(CNc2ncncc2-c2ccccc2CN(C)C)c1`?
FMDV antiviral: -20.9%

What do the screens show for `CC(Oc1ccc(F)cc1)C(=O)Nc1nc(-c2ccccn2)cs1` (stereo unspecified)?
Lassa entry inh: inconclusive; RE007 growth inh: inconclusive; FMDV antiviral: inconclusive; Sm TGR inh: -26.8%; Marburg entry inh: inconclusive; HCV inhibitor: 8.91µM*

Screening data from PubChem.
